Our source for the Potency and activity, negative = cell killing values is PubChem BioAssay (NCATS).

Inconclusive results are not listed. A call without a number means that no potency is given here. Active and inactive are the calls of the source. Calls come from the whole dose curve; as a rule, active = well fitted inhibition curve with a large enough effect; inconclusive = small, poorly fitted or top-dose-only effect; inactive = flat fitted curve, though single readings scatter.
Potency is the fitted concentration of half-maximal effect.

In the assay the test system is astro (control astrocytes). Put plainly: Drug repurposing screens with cells derived from glioblastoma tumor samples (AID 1345199). Note: nearly all actives have a fitted effect of over 40% in size. The following applies: viability, ATP luminescence, 48 h; series mostly up to 45.9 µM. As for the experimental part: CD133+ cells were isolated from GBM patient biopsies and cultured as neurospheres. Neurospheres from four patients were used to screen the NCATS pharmaceutical collection (NPC) library of approved drugs and bioactive compounds. […] The neurospheres were incubated with drugs for 48 hours in 1536-well format, then assayed with an ATP content cell viability assay. […] These hits were cherry picked to confirm activity in the four original GBM lines screened plus three other slower growing GMB lines (unable to yield enough cells for a full primary screen). Variable activities of the confirmed primary hits in the different GBM patient lines were observed. The patient line 206 responded to the greatest number of compounds and line 923 responded to the least amount of active compounds.
For the compound `CC(C)c1cccc(C(C)C)c1O`, the Potency result is “inactive”.

Turning to `c1ccc(CN2CCNCC2)cc1`, the Potency result is “inactive”.

Regarding `CCN(CC)C(=O)[C@@H]1C=C2c3cccc4[nH]cc(c34)C[C@H]2N(C)C1`, the Potency result is “inactive”.

`C[C@H]1[C@@H]2Cc3ccc(O)cc3[C@@]1(C)CCN2C`: the Potency entry was “inactive”.

On to `CN[C@@H](C)Cc1ccccc1`, for which the Potency entry was “inactive”.

`CC(C)C[C@H](CN)CC(=O)O`: the Potency result was “inactive”.

For `CN1C(=O)COc2c(C(=O)NC3CN4CCC3CC4)cc(Cl)cc21` (stereo not given), the Potency entry was “inactive”.

`CC(NC(C)(C)C)C(=O)c1cccc(Cl)c1` (stereo not given): the Potency entry is “inactive”.

As to `C[C@]12CCC(=O)C=C1CC[C@@H]1[C@@H]2CC[C@@]2(C)[C@H]1CC[C@]2(C)O`, the Potency result was “inactive”.

On to `Nc1ccc([As](=O)(O)O)cc1`, for which the Potency result is “inactive”.

With `CCN[C@H](C)Cc1cccc(C(F)(F)F)c1`, the Potency result was “inactive”.

On to `CCOC(=O)CC(SP(=S)(OC)OC)C(=O)OCC` (stereo not given), for which the Potency result was “inactive”.

With `NC(=O)CS(=O)C(c1ccccc1)c1ccccc1` (stereo not given), the Potency result is “inactive”.

As to `O=C1Nc2ccc(Cl)cc2C(c2ccccc2)=NC1O` (stereo not given), the Potency entry is “inactive”.

On to `CC(C)(C)NCC(O)c1cc(Cl)c(N)c(C(F)(F)F)c1` (stereo not given), for which the Potency entry was “inactive”.

For the compound `CC(=O)NC1CCSC1=O` (stereo not given), the Potency result is “inactive”.

Take `CN1C(=O)CCS(=O)(=O)C1c1ccc(Cl)cc1` (stereo not given): the Potency result was “inactive”.

In the case of `CCCN(CCC)C(=O)Cc1c(-c2ccc(Cl)cc2)nc2ccc(Cl)cn12`, the Potency result is “inactive”.

Turning to `NC1=NC(=O)C(c2ccccc2)O1` (stereo not given), the Potency result is “inactive”.

In the case of `Clc1ccc(C(c2ccc(Cl)cc2)C(Cl)(Cl)Cl)cc1`, the Potency result is “inactive”.

Regarding `O=C(N/N=C/c1ccc([N+](=O)[O-])o1)c1cc([N+](=O)[O-])cc([N+](=O)[O-])c1O`, the Potency result was “inactive”.

With `COc1ccc2c(c1)C13CCCC[C@@H]1C(C2)N(C)CC3` (stereo not given in full), the Potency entry was “inactive”.

Take `COP(=S)(OC)Oc1cc(Cl)c(Cl)cc1Cl`: the Potency entry was “inactive”.

On to `CN1C(=O)C(O)N=C(c2ccccc2)c2cc(Cl)ccc21` (stereo not given), for which the Potency entry was “inactive”.

For the compound `CN1CCC(O)(c2ccc(F)cc2)C(C(=O)c2ccc(F)cc2)C1` (stereo not given), the Potency result was “inactive”.

Regarding `COc1cc(CCN)cc(OC)c1OC`, the Potency result was “inactive”.

`O=[N+]([O-])O[C@H]1CO[C@H]2[C@@H]1OC[C@H]2O[N+](=O)[O-]`: the Potency entry was “inactive”.

Turning to `CCOP(=S)(OCC)Oc1ccc2c(C)c(Cl)c(=O)oc2c1`, the Potency result is “inactive”.

As to `Clc1cccc(SC2CCNCC2)n1`, the Potency is 35.5 µM (active).

With `CN1C(=O)CC(=O)N(c2ccccc2)c2cc(Cl)ccc21`, the Potency result is “inactive”.

As for `CCCCC/C=C\C/C=C\C/C=C\C/C=C\CCCC(=O)NCC(=O)O`, the activity, negative = cell killing was 0.313% [at 4.17 µM] (inactive).

Consider `CCN[C@@H](C)Cc1ccccc1`, for which the Potency result is “inactive”.

For the compound `Nc1ccccc1C(=O)O`, the Potency result is “inactive”.

`C[C@]12CCC(=O)C=C1CC[C@@H]1[C@@H]2CC[C@]2(C)C(=O)CC[C@@H]12`: the Potency result is “inactive”.

Turning to `CC(Cc1ccccc1)NCCn1cnc2c1c(=O)n(C)c(=O)n2C` (stereo not given), the Potency entry was “inactive”.

`NC(=O)c1cc([N+](=O)[O-])cc([N+](=O)[O-])c1`: the Potency result is “inactive”.

As to `CCN(CC)CCc1c[nH]c2ccccc12`, the Potency entry is “inactive”.

As for `COP(=S)(OC)SCN1C(=O)c2ccccc2C1=O`, the Potency result is “inactive”.

For the compound `Clc1ccc2c(c1)C(c1ccccc1)=NCc1nncn1-2`, the Potency result was “inactive”.

On to `COC(=O)C(Cl)C(=O)OC`, for which the Potency result was “inactive”.
